Here are results for eight molecules from PubChem BioAssay (Tox21).

A short description of test [1]: qHTS assay to identify aromatase inhibitors - cell viability counter screen (AID 743084).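 Also: cells stimulated with testosterone during compound exposure; nearly all actives have a fitted effect of over 55% in size.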 Also: potency is read from the fitted curve at half-maximal effect.
Test [2] has as its target Aryl hydrocarbon receptor (Homo sapiens) (UniProt P35869). Briefly: qHTS assay to identify small molecule that activate the aryl hydrocarbon receptor (AhR) signaling pathway (AID 743085). Also: nearly all actives have a fitted effect of over 15% in size. Also: potency is read from the fitted curve at half-maximal effect.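 As to activation: HG2L7.5c1 human HepG2 liver cells with stably integrated DRE-driven firefly reporter; series mostly up to about 70 µM.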 Put shortly: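 24 h compound exposure, 37C, HepG2-derived HG2L7.5c1 cells with DRE-responsive luciferase. Readouts: fluorescence viability, then luminescence at room temperature after 30 min.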
(In general: Quantitative high-throughput screening tests each substance at several concentrations.)

Test [3] is described as follows: qHTS assay to identify small molecule that activate the aryl hydrocarbon receptor (AhR) signaling pathway - cell viability counter screen (AID 743086). Also: nearly all actives have a fitted effect of over 45% in size. Also: potency is read from the fitted curve at half-maximal effect. Put shortly: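 HepG2-AhR-luc (HG2L7.5c1) cells, 4000/well, treated 24 h at 37 C with compound; viability measured as CellTiter-Fluor fluorescence after 30 min in the same wells as the luciferase read.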
In test [4] the target is Peroxisome proliferator-activated receptor gamma (Homo sapiens) (UniProt P37231). Nature of the test: qHTS assay to identify small molecule agonists of the peroxisome proliferator-activated receptor gamma (PPARg) signaling pathway (AID 743094; active = well fitted activation curve with a large enough effect in the signal ratio in the repeat runs, not every such curve was filed as active; the % refers to the signal ratio; also: potency is read from the fitted curve at half-maximal effect). In outline: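 Following 5 h plating at 37C, PPARg-bla HEK293H cells receive compound or DMSO for 17 h; fluorescence intensity is recorded after LiveBLAzer B/G loading for 1 h at room temperature.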
Peroxisome proliferator-activated receptor gamma (Homo sapiens), sequence (P37231 whole entry, looked up): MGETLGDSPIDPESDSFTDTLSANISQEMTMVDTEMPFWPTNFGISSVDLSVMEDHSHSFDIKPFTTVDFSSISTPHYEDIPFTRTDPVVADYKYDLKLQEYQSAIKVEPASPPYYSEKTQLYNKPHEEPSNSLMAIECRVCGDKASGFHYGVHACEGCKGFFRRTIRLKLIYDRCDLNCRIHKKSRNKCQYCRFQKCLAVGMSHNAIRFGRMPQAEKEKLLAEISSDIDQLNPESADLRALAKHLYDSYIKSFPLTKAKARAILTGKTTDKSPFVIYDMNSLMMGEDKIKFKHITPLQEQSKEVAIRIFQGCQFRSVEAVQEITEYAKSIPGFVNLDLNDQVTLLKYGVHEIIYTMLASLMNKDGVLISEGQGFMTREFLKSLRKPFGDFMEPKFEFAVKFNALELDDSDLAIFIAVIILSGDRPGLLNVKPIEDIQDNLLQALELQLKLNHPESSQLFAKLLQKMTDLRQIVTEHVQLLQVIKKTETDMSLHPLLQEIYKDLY

Test [5] in a line: qHTS assay to identify small molecule antagonists of the peroxisome proliferator-activated receptor gamma (PPARg) signaling pathway - cell viability counter screen (AID 743194). Also: nearly all actives have a fitted effect of over 55% in size. In outline:
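Cytotoxicity counter screen in PPARg-bla HEK293H cells, same wells as reporter assay. Compounds plus 50 nM rosiglitazone (final) for 17 h at 37 C, then viability read by CellTiter-Glo luminescence.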

Test [6] is described as follows: qHTS assay for small molecule agonists of the antioxidant response element (ARE) signaling pathway (AID 743202; active = well fitted activation curve with a large enough effect in the signal ratio in the repeat runs, not every such curve was filed as active; the % refers to the signal ratio; also: potency is read from the fitted curve at half-maximal effect). Put shortly:
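Agonist mode reporter screen: HepG2 cells with ARE-controlled beta-lactamase are incubated with test compounds for 16 h at 37 C, and beta-lactamase activity is measured as fluorescence of cleaved B/G FRET substrate.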

Test [7] in a line: qHTS assay for small molecule agonists of the antioxidant response element (ARE) signaling pathway - cell viability counter screen (AID 743203; calls by dose curve; also: nearly all actives have a fitted effect of over 55% in size). In outline:
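Compounds in DMSO were pinned onto ARE-bla HepG2 cells plated 5 hrs earlier at 2,000 cells/well. Sixteen hours later at 37C/5% CO2, CellTiter-Glo was added and luminescence measured after 30 min at room temperature.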

Test [8] can be described thus: qHTS assay for small molecule activators of the heat shock response signaling pathway - cell viability counter screen (AID 743209). Also: nearly all actives have a fitted effect of over 50% in size. Also: potency is read from the fitted curve at half-maximal effect. In outline: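 Counter screen for cytotoxicity in HeLa HSE-bla reporter cells. Treatment was 5 h at 37 C; viability was detected by luminescent ATP assay (CellTiter-Glo) in the same wells as the beta-lactamase read.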
A short description of test [9]: qHTS assay for small molecule activators of the heat shock response signaling pathway (AID 743210; active = well fitted activation curve with a large enough effect in the signal ratio in the repeat runs, with a control signal flat, not every such curve was filed as active; the % refers to the signal ratio;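 also: HeLa cells with beta-lactamase reporter driven by heat shock elements; series mostly up to about 63 µM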). Put shortly: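 Quantitative high-throughput format using an engineered HeLa line in which heat shock response elements drive beta-lactamase; after 5 h with compound, cells received a B/G FRET substrate and fluorescence was read.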
Test [10] can be described thus: qHTS assay to identify small molecule agonists of the peroxisome proliferator-activated receptor delta (PPARd) signaling pathway - cell viability counter screen (AID 743211). Also: nearly all actives have a fitted effect of over 55% in size. Also: potency is read from the fitted curve at half-maximal effect. In outline: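 Luminescent ATP viability assay (CellTiter-Glo, 30 min RT) in UAS-bla HEK293H cells carrying the PPAR delta reporter construct, 3000 cells/well, after a 17 h compound treatment at 37 C.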

The target in test [11] is Peroxisome proliferator-activated receptor delta (Homo sapiens) (UniProt Q03181). Nature of the test: qHTS assay to identify small molecule agonists of the peroxisome proliferator-activated receptor delta (PPARd) signaling pathway (AID 743212; calls by dose curve). In outline:
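Quantitative high-throughput agonist screen in a HEK293H beta-lactamase reporter line under UAS control. Compounds in DMSO, at 37 C. Fluorescence read after 2 h with FRET substrate at room temperature.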

Test [12] in a line: qHTS assay to identify small molecule antagonists of the peroxisome proliferator-activated receptor delta (PPARd) signaling pathway - cell viability counter screen (AID 743213). Also: nearly all actives have a fitted effect of over 50% in size. Also: potency is read from the fitted curve at half-maximal effect. Put shortly: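 In this counter screen, HEK293H cells carrying a UAS-beta-lactamase reporter are co-treated with test compounds and 300 nM L165041 (final) for 17 h at 37 C; cell viability is quantified by CellTiter-Glo luminescence.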

Test [13] addresses Peroxisome proliferator-activated receptor delta (Homo sapiens) (UniProt Q03181). Briefly: qHTS assay to identify small molecule antagonists of the peroxisome proliferator-activated receptor delta (PPARd) signaling pathway (AID 743215; active = well fitted inhibition curve with a large enough effect in the signal ratio in the repeat runs, not every such curve was filed as active; the % refers to the signal ratio;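 also: cells stimulated with agonist L165041 at 300 nM final during compound exposure; series mostly up to about 62 µM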). In outline: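 With L165041 present at 300 nM final, compounds were incubated 17 h at 37 C on PPARd UAS-bla HEK293H cells. A FRET-based beta-lactamase substrate was then applied for 2 h at room temperature and fluorescence intensity recorded.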

Test [14] deals with Bile acid receptor (Homo sapiens) (UniProt Q96RI1). Briefly: qHTS assay to identify small molecule antagonists of the farnesoid-X-receptor (FXR) signaling pathway (AID 743217; active = well fitted inhibition curve with a large enough effect in the signal ratio in the repeat runs, not every such curve was filed as active; the % refers to the signal ratio). In outline: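 In this cell-based antagonist screen, inhibition of CDCA-driven (50 uM final) UAS-beta-lactamase expression in HEK 293T cells was measured by FRET fluorescence following 16 h compound exposure at 37 °C.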
Bile acid receptor (Homo sapiens), sequence (Q96RI1 whole entry, looked up): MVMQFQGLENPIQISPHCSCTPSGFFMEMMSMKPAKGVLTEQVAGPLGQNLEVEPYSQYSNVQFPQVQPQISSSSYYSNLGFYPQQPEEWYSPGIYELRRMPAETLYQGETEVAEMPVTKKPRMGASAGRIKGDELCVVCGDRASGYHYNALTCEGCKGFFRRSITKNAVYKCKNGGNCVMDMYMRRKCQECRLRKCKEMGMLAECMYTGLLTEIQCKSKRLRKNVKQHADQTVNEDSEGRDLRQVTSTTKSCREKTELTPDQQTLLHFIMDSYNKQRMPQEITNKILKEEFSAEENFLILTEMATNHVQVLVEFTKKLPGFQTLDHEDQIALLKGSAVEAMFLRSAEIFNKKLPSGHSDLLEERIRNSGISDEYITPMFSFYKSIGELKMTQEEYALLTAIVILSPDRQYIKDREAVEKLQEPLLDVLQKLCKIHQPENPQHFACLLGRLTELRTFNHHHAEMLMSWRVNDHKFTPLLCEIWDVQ

Test [15] shares this target. Briefly: qHTS assay to identify small molecule agonists of the farnesoid-X-receptor (FXR) signaling pathway (AID 743220; active = well fitted activation curve with a large enough effect in the signal ratio in the repeat runs, not every such curve was filed as active; the % refers to the signal ratio). In outline: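 Beta-lactamase reporter under UAS control in GeneBLAzer FXR HEK 293T cells (5000/well) measured with LiveBLAzer FRET substrate after 2 h at room temperature. Compound exposure lasted 16 h at 37C.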
Test [16] in a line: qHTS assay to identify small molecule antagonists of the farnesoid-X-receptor (FXR) signaling pathway - cell viability counter screen (AID 743221; active = well fitted cell-killing curve with a large enough effect in the repeat runs, not every such curve was filed as active; also: nearly all actives have a fitted effect of over 50% in size). In outline:
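In GeneBLAzer FXR-UAS-bla HEK 293T cells stimulated with 50 uM chenodeoxycholic acid (final), compounds acted for 16 h at 37 C. Viability was assessed afterwards by CellTiter-Glo luminescence.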

In test [17] the target is Vitamin D3 receptor (Homo sapiens) (UniProt P11473). Nature of the test: qHTS assay to identify small molecule agonists of the vitamin D receptor (VDR) signaling pathway (AID 743222; calls by dose curve). In outline: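 VDR-bla cells were seeded, left 4 h, treated with compounds in DMSO for 16 h, incubated 2 h at RT with B/G FRET substrate, and read for fluorescence.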
Vitamin D3 receptor (Homo sapiens), sequence (P11473 whole entry, looked up): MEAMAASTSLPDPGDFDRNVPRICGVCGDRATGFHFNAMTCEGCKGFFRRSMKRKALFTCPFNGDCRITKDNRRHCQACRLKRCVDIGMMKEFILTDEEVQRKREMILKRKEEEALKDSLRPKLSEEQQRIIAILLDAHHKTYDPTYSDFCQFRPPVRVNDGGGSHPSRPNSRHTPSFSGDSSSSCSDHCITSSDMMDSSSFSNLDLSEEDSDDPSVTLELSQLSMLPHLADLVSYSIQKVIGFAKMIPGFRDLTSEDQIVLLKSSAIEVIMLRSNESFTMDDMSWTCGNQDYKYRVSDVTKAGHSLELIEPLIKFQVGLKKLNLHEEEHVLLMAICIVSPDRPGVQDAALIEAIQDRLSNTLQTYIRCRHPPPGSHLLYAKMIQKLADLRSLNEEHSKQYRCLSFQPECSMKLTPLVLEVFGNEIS
The target is the same in test [18]. Briefly: qHTS assay to identify small molecule antagonists of the vitamin D receptor (VDR) signaling pathway (AID 743223; active = well fitted inhibition curve with a large enough effect in the signal ratio in the repeat runs, not every such curve was filed as active; the % refers to the signal ratio). In outline:
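Agonist 1alpha,25-dihydroxyvitamin D3 (3 nM in well) was added with each compound to VDR-bla cells preincubated 4 h. Cells stood 16 h at 37C, then FRET substrate 2 h at room temperature; fluorescence intensity recorded.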

The target of test [19] is Peroxisome proliferator-activated receptor gamma (Homo sapiens) (UniProt P37231). Briefly: qHTS assay to identify small molecule antagonists of the peroxisome proliferator-activated receptor gamma (PPARg) signaling pathway (AID 743191; calls by dose curve; also: nearly all actives have a fitted effect of over 30% in size; also: potency is read from the fitted curve at half-maximal effect). Put shortly: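 GeneBLAzer PPARg UAS-bla HEK293H cells, 5 h post-plating, exposed to compounds 17 h at 37C. LiveBLAzer B/G FRET substrate added for 1 h at room temperature; beta-lactamase reporter read by fluorescence intensity.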

Test [20] can be described thus: qHTS assay to identify small molecule agonists of the farnesoid-X-receptor (FXR) signaling pathway - cell viability counter screen (AID 743218). Also: nearly all actives have a fitted effect of over 45% in size. Put shortly:
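After 16 h at 37 C with test compounds, FXR-bla HEK 293T cells were given LiveBLAzer B/G substrate for 2 h at RT and then CellTiter-Glo; luminescence was taken after 30 min.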

Records with an inconclusive call do not appear. The source made the active and inactive calls. Unless noted, calls follow the shape of the dose curve; as a rule, active = well fitted curve in the direction sought with a large enough effect in the repeat runs; inconclusive = weak or mixed curves; inactive = no such curve, though single readings can be large; an effect the other way counts as inactive or inconclusive.

Peroxisome proliferator-activated receptor delta (Homo sapiens), sequence (Q03181 whole entry, looked up): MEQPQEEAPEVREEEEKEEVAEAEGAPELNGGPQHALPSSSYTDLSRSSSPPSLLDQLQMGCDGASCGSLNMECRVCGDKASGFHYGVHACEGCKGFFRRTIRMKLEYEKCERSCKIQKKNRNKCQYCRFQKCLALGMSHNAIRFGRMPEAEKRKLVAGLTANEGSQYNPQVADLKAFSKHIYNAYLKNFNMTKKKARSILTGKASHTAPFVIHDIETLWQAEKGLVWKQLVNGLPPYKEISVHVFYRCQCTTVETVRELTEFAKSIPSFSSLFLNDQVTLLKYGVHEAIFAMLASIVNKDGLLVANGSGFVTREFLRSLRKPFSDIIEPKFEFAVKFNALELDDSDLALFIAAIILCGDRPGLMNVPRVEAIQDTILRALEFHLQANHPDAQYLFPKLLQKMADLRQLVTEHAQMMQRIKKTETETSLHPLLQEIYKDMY
Aryl hydrocarbon receptor (Homo sapiens), sequence (P35869 whole entry, looked up): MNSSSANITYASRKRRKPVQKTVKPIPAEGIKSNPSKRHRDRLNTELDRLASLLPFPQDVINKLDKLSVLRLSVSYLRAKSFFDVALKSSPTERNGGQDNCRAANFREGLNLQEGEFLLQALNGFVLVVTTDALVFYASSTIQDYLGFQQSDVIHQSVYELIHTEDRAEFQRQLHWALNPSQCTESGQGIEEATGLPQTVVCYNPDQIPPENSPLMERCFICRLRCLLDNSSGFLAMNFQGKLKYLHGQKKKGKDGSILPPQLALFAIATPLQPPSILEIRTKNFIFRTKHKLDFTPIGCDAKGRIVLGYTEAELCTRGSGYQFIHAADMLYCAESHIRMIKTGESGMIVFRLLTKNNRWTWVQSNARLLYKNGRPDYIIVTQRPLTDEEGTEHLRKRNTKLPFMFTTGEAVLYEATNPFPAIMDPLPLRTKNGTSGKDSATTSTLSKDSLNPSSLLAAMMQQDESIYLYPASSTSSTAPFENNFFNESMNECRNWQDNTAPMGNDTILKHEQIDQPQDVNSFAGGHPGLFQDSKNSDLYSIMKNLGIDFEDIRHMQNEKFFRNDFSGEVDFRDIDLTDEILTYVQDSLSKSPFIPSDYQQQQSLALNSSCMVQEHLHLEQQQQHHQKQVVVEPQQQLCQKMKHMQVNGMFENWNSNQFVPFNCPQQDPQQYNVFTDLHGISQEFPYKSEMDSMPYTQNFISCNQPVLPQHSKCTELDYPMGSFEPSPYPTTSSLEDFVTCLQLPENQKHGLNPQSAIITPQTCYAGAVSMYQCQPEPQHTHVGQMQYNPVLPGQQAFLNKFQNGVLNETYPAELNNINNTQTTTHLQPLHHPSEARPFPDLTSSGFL

Consider `CCCCCCCC/C=C\CCCCCCCC(=O)OCCOC(=O)CCCCCCC/C=C\CCCCCCCC`, for which the Potency entry in test [1], in test [2], in [3], in test [4], in [5] and in test [6] was “inactive” throughout. Further, the Potency entry in test [7], in test [8], in test [9], in test [10], in [12] and in [13] was “inactive” throughout. Besides, the Potency result in [14], in test [15], in [16], in [17] and in test [18] was “inactive” throughout. The result in test [11] was inactive.
Take `S=C(SSSSSSC(=S)N1CCCCC1)N1CCCCC1`: the Potency is 0.379 µM (active) in test [1]; 2.39 µM (active) in test [3]; 0.0763 µM (active) in test [8]; 0.108 µM (active) in [10]; 0.382 µM (active) in test [12]. In addition, the Potency result in [2], in test [4], in [19], in test [5], in [7] and in test [15] was “inactive” each time. Besides, the Potency entry in test [18] was “inactive”.
For `NC(=O)c1ccccc1N`, the Potency entry in test [1], in [2], in test [3], in [4], in test [19] and in test [5] was “inactive” each time. Moreover, the Potency entry in [6], in [7], in test [8], in test [9], in [10] and in test [12] was “inactive” throughout. The Potency entry in test [13], in test [20], in [16], in test [17] and in test [18] was “inactive” in each case. Further, the molecule was called inactive in [11].
Take `COC(=O)NCCC[Si](OC)(OC)OC`: the Potency result in [1], in test [2], in test [3], in [4], in [5] and in test [7] was “inactive” throughout. The Potency result in test [8], in [10], in test [20], in [16] and in test [18] was “inactive” throughout.
Regarding `O=C1OC(OC(=O)c2cccnc2Nc2cccc(C(F)(F)F)c2)c2ccccc21` (stereo not drawn), the Potency entry in test [1], in test [2], in [3], in [4], in test [5] and in [7] was “inactive” in each case. Besides, the Potency result in test [8], in test [10], in [12], in test [20], in test [16] and in [17] was “inactive” each time. The Potency in [19] was 11.9 µM (active).
In the case of `CC(COC(=O)c1ccccc1)OC(=O)c1ccccc1` (stereo not drawn), the Potency entry in [1], in [2], in [3], in test [4], in [5] and in test [7] was “inactive” throughout. For the same molecule, the Potency result in [8], in [9], in test [10], in test [12], in test [16] and in [18] was “inactive” in each case.
In the case of `COc1cc(C(=O)NS(=O)(=O)c2ccccc2C)ccc1Cc1cn(C)c2ccc(NC(=O)OC3CCCC3)cc12`, the Potency result in test [1], in test [3], in test [7], in test [8], in test [9] and in test [12] was “inactive” throughout. For the same molecule, the Potency result in test [16] and in test [18] was “inactive” in each case. In addition, the Potency in test [2] is 26.6 µM (active); in test [4] it was 0.169 µM (active); in test [6], 29.8 µM (active).
With `CC(C)N=C(N)/N=C(\N)Nc1ccc(Cl)cc1`, the Potency entry in test [1], in test [2], in test [3], in test [4], in test [5] and in test [7] was “inactive” each time. The Potency entry in [8], in [9], in test [14], in [15] and in [17] was “inactive” throughout. The call in test [11] was inactive. The Potency in test [12] is 11.9 µM (active).
